Assay results: PubChem BioAssay (NCATS)
Where “and” joins values, the source holds several entries; their conditions need not be identical. Equal values may be shown once. Results filed as inconclusive are left out. Unmarked numbers belong to inactive results. Calls follow the shape of the dose curve; as a rule, active = well fitted inhibition curve with a large enough effect in the signal ratio, with a control signal flat (not every such curve was filed as active); inconclusive = small, poorly fitted or top-dose-only effect, or effect the other way, or a change in a side signal; inactive = no such curve, though single readings can be large or run the other way; the % refers to the signal ratio.

Target: Retinoic acid receptor RXR-alpha (Homo sapiens) (UniProt P19793)
Sequence (P19793 whole entry, looked up): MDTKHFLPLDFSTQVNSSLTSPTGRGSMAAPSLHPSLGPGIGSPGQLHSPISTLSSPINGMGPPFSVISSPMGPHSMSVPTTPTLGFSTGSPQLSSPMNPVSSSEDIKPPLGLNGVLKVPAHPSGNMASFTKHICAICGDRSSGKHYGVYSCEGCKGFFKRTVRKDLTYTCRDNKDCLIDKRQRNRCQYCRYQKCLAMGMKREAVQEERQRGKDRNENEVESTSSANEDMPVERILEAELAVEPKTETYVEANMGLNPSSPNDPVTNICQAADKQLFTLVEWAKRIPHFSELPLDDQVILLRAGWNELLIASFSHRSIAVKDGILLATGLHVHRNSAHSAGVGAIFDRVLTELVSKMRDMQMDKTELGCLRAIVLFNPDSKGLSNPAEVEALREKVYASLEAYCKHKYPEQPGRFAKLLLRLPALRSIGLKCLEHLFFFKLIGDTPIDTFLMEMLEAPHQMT
Assay: qHTS assay for small molecule antagonists of retinoid X receptor alpha signaling (AID 588546)
Conditions: HEK293T RXRa-UAS-bla, beta-lactamase ratio, antagonist mode
From the text: NIH Chemical Genomics Center [NCGC] U.S. Environmental Protection Agency [EPA] National Institutes of Environmental Health Sciences [NIEHS] National Toxicology Program [NTP] NCGC Assay Overview The Retinoid X receptor (RXR), a nuclear hormone receptor is expressed in liver, spleen, placenta, epidermis, central nervous system. These receptors are able to form homo and heterodimers with other nuclear receptors and due to this heterodimerizing ability, RXR functions as master regulators producing diverse physiological effects. Three subtypes of RXR exist; alpha, beta and gamma. Retinoid X receptor alpha (RXR-alpha) has potential roles in metabolic signaling pathways, skin alopecia, dermal cysts, cardiac development, insulin sensitization etc. Therefore screening environmental chemicals on RXR-alpha signaling can be used for the studies focused on such therapeutic applications.
NCGC Assay Protocol Summary Using a beta-lactamase reporter-gene under control of Retinoid X receptor--alpha (RXR-alpha) response element, a cell-based assay [GeneBLAzer (RXR-alpha -UAS-bla assay developed by Invitrogen] was used to measure RXR-alpha ligands signaling. GeneBLAzer RXR-alpha -UAS-bla HEK293T cells were used with assay medium containing 2% charcoal-stripped FBS. The assay was performed in clear bottom black Greiner 1536-well plates. Library compounds were measured for their ability to inhibit the reporter gene activity. Compounds were screened in a titration series in 1536-well format. The fluorescence intensity (405 nm excitation, 460/530 nm emission) was measured using an EnVision plate reader. Data was normalized relative to 9-cis-retinoic acid control (500 nM, 100%), and DMSO only wells (basal, 0%). Concentration-response titration points for each compound were fitted to the Hill equation yielding concentrations of half-maximal inhibition (IC50) and maximal response (efficacy) values. qHTS protocol for RXR-alpha beta-lactamase assay in antagonist mode [Step] [Parameter] [Value] [Description] 1. Reagent; 5 uL; 2500 cells/well 2. Incubation; 37 C for 4 hrs 3. Compounds; 23 nL; 0.59 nM to 92 uM 4. Controls (DMSO); 23 nL 5. Agonist (Stimulator); 1uL; 9-cis-retinoic acid at 500 nM and 100 nM final concentrations 6. Incubation; 37 C for 18 hrs 7. Detection reagent; 1 uL of CCF4-dye 8. Incubation; RT for 2 hrs 9. Detection; Fluorescence; Envision plate reader
% is scaled to controls: 0 for no effect and ±100 for the full control effect.

| SMILES | max response |
| --- | --- |
| CCCC(C)CO (stereo not given) | -5.45% |
| Cc1ccc(Cl)cc1N | 0.248% |
| CC(=O)Nc1ccccc1C | 2.75% |
| Cc1cc(C)cc(O)c1 | 24.6% |
| CCN(Cc1ccccc1)c1ccccc1 | -8.29% |
| COc1ccccc1[N+](=O)[O-] | 20.4% and 0.175% |
| CC(=O)Nc1ccc(N)cc1 | 0.952% |
| CC#N | 10.2% |
| CCCCCCCCCCCCC1CO1 (stereo not given) | 7.51% |
| C=CCOC(=O)CCCCCCCC | -5.32% |
| CC(O)CC(C)O (stereo not given) | 3.51% |
| CC(=O)c1ccc([N+](=O)[O-])cc1 | 1.74% |
| Nc1cccc(N)c1 | -3.92% |
| CCC(C)(C)C(=O)O | 6.62% |
| Cc1cscn1 | 3.21% |
| CCNS(=O)(=O)c1ccc(C)cc1 | 3.72% |
| CCCCC(CC)COC(=O)CCCCC(=O)OCC(CC)CCCC (stereo not given) | 12% and 4.32% |
| Cc1cc(C2(c3cc(C)c(O)cc3C)OS(=O)(=O)c3ccccc32)c(C)cc1O | 0.408% |
| COC(=O)CCC(=O)OC | 6.03% |
| CC(=O)c1nccs1 | -9.7% |

| SMILES | max response |
| --- | --- |
| Nc1cccc([N+](=O)[O-])c1 | 1.86% |
| Cc1ccc(Br)cc1 | -0.837% |
| Cc1cc(C)cc([N+](=O)[O-])c1 | 4.7% |
| C=C(C)OC(C)=O | -11.4% |
| CCCCCCCCC/C=C/CC1CC(=O)OC1=O (stereo not given) | 19.9% |
| ClCCl | 5.83% |
| Cc1ccccc1Br | 1.27% |
| OC(CCl)CCl | -2.39% |
| CCCCC(CC)CNCC(CC)CCCC (stereo not given) | 10% |
| CC(C=O)Cc1ccc(C(C)(C)C)cc1 (stereo not given) | -0.768% and 2.1% |
| O=[N+]([O-])c1ccccc1CCO | -8.97% |
| O=C(O)CNC(=O)c1ccc([N+](=O)[O-])cc1 | 23.2% |
| O=[N+]([O-])c1ccc(NCCO)c(OCCO)c1 | -6.4% |
| CCCCN(CCO)CCCC | 4.73% |
| Cc1cc(C)c(N)cc1C | 16.4% |
| CCCCC(CC)COCC1CO1 (stereo not given) | 9.33% |
| COC(=O)CCCC(=O)OC | -11% |
| Cc1c(N)cccc1N | -6.28% |
| Cc1ccco1 | 5.14% |
| NS(=O)(=O)O | 17% |
